According to PubChem BioAssay (EPA / NIEHS):
Activity calls are given as the source filed them. The calls were made as follows: active = hit-call score of the fitted dose curve at least 0.9, where 1 is the maximum; inactive = score below 0.9.

Experiment: APR_HepG2_p53Act_72hr: Apredica 72-hour HepG2 Assay for p53 Activation (AID 2282923);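 also: average cellular p53 protein immunofluorescence intensity in HepG2 cells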
Conditions: high-content imaging, actives raise or lower the signal
In short: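 HepG2 cells exposed 72 h to 0.39–200 uM in 0.5% DMSO, duplicates. Fixed, permeabilized cells immunostained for p53 (Cy5) with Hoechst; imaged at 20x, fluorescence analyzed bidirectionally against DMSO.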

Row | SMILES | outcome | AC50
1 | N#CN=C1SCCN1Cc1ccc(Cl)nc1 | inactive | –
2 | CCCC(=NOCC)C1=C(O)CC(CC(C)SCC)CC1=O (stereo not given) | inactive | –
3 | CC1(C)CCC(=Cc2ccc(Cl)cc2)C1(O)Cn1cncn1 (stereo not given) | inactive | –
4 | Cc1cc(C)nc(Nc2ccccc2)n1 | inactive | –
5 | CCOc1nc(C(Cl)(Cl)Cl)ns1 | inactive | –
6 | CC(C)Nc1nc(Cl)nc(NC(C)C)n1 | inactive | –
7 | O=c1n(Cl)c(=O)n(Cl)c(=O)n1Cl | inactive | –
8 | CCCN(CC)CC1COC2(CCC(C(C)(C)C)CC2)O1 (stereo not given) | inactive | –
9 | Clc1nc(Cl)nc(Nc2ccccc2Cl)n1 | inactive | –
10 | CS(=O)(=O)c1ccc(C(=O)C2C(=O)CCCC2=O)c([N+](=O)[O-])c1 | inactive | –
11 | Nc1c(Cl)c(F)nc(OCC(=O)O)c1Cl | inactive | –
12 | CCN(CC)c1nc(C)cc(OP(=S)(OC)OC)n1 | inactive | –
13 | CCCCC(O)(Cn1cncn1)c1ccc(Cl)cc1Cl (stereo not given) | – | 120 µM (active)
14 | COc1ccc(-c2ccccc2)cc1NNC(=O)OC(C)C | inactive | –
15 | CSC(=O)c1c(C(F)F)nc(C(F)(F)F)c(C(=O)SC)c1CC(C)C | inactive | –
16 | CCOC(=O)C(C)OC(=O)c1cc(Oc2ccc(C(F)(F)F)cc2Cl)ccc1[N+](=O)[O-] (stereo not given) | inactive | –
17 | O=P(O)(O)CCCl | inactive | –

Row | SMILES | outcome | AC50
18 | COCC(C)N(C(=O)CCl)c1c(C)csc1C (stereo not given) | inactive | –
19 | COC(=O)c1c(C(F)F)nc(C(F)(F)F)c(C2=NCCS2)c1CC(C)C | inactive | –
20 | CCN(CC)C(=O)C(C)Oc1cccc2ccccc12 (stereo not given) | inactive | –
21 | CNC(=O)N(C)c1nnc(C(C)(C)C)s1 | inactive | –
22 | CCOP(=O)(OCC)Oc1nc(Cl)c(Cl)cc1Cl | inactive | –
23 | CC(C)C1(C)N=C(c2ncccc2C(=O)O)NC1=O (stereo not given) | inactive | –
24 | CC(C)N1C(=O)c2ccccc2NS1(=O)=O | inactive | –
25 | COC(=O)NC(=S)Nc1ccccc1NC(=S)NC(=O)OC | inactive | –
26 | CC(C)(C)C(=O)C(Oc1ccc(Cl)cc1)n1cncn1 (stereo not given) | inactive | –
27 | CCC(C)n1c(=O)[nH]c(C)c(Br)c1=O (stereo not given) | inactive | –
28 | CCNP(=S)(OC)O/C(C)=C/C(=O)OC(C)C (stereo not given) | inactive | –
29 | CC(C)NC(=O)N1CC(=O)N(c2cc(Cl)cc(Cl)c2)C1=O | inactive | –
30 | CCCCOCN(C(=O)CCl)c1c(CC)cccc1CC | inactive | –
31 | CO/N=C(/C1=NOCCO1)c1ccccc1Oc1ncnc(Oc2ccccc2Cl)c1F | inactive | –
32 | CC1(C)C(C=C(Cl)Cl)C1C(=O)OC(C#N)c1cccc(Oc2ccccc2)c1 (stereo not given) | inactive | –
33 | Nc1c(Cl)c(Cl)nc(C(=O)O)c1Cl | inactive | –
34 | CC1(C)CON(Cc2ccccc2Cl)C1=O | inactive | –

Experiment: APR_HepG2_MitoMass_72hr: Apredica 72-hour HepG2 Assay for Mitochondrial Mass (AID 2282924);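 also: MitoTracker Red CMXRos stain intensity per cell imaged as mitochondrial mass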
Conditions: high-content imaging, actives raise or lower the signal
In short: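 HepG2, 72 hr cmpd, 10 conc 0.39–200 uM in dup, DMSO 0.5% v/v. MitoTracker Red CMXRos 250 nM 30 min pre-fix; formaldehyde 3.7% fix 30 min RT. HCS imaging, gain/loss fit vs DMSO.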

Row | SMILES | outcome | AC50
35 | N#CN=C1SCCN1Cc1ccc(Cl)nc1 | inactive | –
36 | CCCC(=NOCC)C1=C(O)CC(CC(C)SCC)CC1=O (stereo not given) | inactive | –
37 | CC1(C)CCC(=Cc2ccc(Cl)cc2)C1(O)Cn1cncn1 (stereo not given) | inactive | –
38 | Cc1cc(C)nc(Nc2ccccc2)n1 | inactive | –
39 | CCOc1nc(C(Cl)(Cl)Cl)ns1 | inactive | –
40 | CC(C)Nc1nc(Cl)nc(NC(C)C)n1 | inactive | –
41 | O=c1n(Cl)c(=O)n(Cl)c(=O)n1Cl | inactive | –
42 | CCCN(CC)CC1COC2(CCC(C(C)(C)C)CC2)O1 (stereo not given) | inactive | –
43 | Cc1nc(N(C)C)nc(OC(=O)N(C)C)c1C | inactive | –
44 | Clc1nc(Cl)nc(Nc2ccccc2Cl)n1 | inactive | –
45 | CS(=O)(=O)c1ccc(C(=O)C2C(=O)CCCC2=O)c([N+](=O)[O-])c1 | inactive | –
46 | Nc1c(Cl)c(F)nc(OCC(=O)O)c1Cl | inactive | –
47 | CCN(CC)c1nc(C)cc(OP(=S)(OC)OC)n1 | inactive | –
48 | CCCCC(O)(Cn1cncn1)c1ccc(Cl)cc1Cl (stereo not given) | inactive | –
49 | COc1ccc(-c2ccccc2)cc1NNC(=O)OC(C)C | inactive | –
50 | CSC(=O)c1c(C(F)F)nc(C(F)(F)F)c(C(=O)SC)c1CC(C)C | inactive | –
51 | CCOC(=O)C(C)OC(=O)c1cc(Oc2ccc(C(F)(F)F)cc2Cl)ccc1[N+](=O)[O-] (stereo not given) | inactive | –
52 | O=P(O)(O)CCCl | inactive | –

Row | SMILES | outcome | AC50
53 | COCC(C)N(C(=O)CCl)c1c(C)csc1C (stereo not given) | inactive | –
54 | COC(=O)c1c(C(F)F)nc(C(F)(F)F)c(C2=NCCS2)c1CC(C)C | inactive | –
55 | CCN(CC)C(=O)C(C)Oc1cccc2ccccc12 (stereo not given) | inactive | –
56 | CNC(=O)N(C)c1nnc(C(C)(C)C)s1 | inactive | –
57 | CCOP(=O)(OCC)Oc1nc(Cl)c(Cl)cc1Cl | inactive | –
58 | CC(C)C1(C)N=C(c2ncccc2C(=O)O)NC1=O (stereo not given) | inactive | –
59 | CC(C)N1C(=O)c2ccccc2NS1(=O)=O | inactive | –
60 | COC(=O)NC(=S)Nc1ccccc1NC(=S)NC(=O)OC | – | 41.6 µM (active)
61 | CC(C)(C)C(=O)C(Oc1ccc(Cl)cc1)n1cncn1 (stereo not given) | inactive | –
62 | CCC(C)n1c(=O)[nH]c(C)c(Br)c1=O (stereo not given) | inactive | –
63 | CCNP(=S)(OC)O/C(C)=C/C(=O)OC(C)C (stereo not given) | inactive | –
64 | CC(C)NC(=O)N1CC(=O)N(c2cc(Cl)cc(Cl)c2)C1=O | inactive | –
65 | CCCCOCN(C(=O)CCl)c1c(CC)cccc1CC | inactive | –
66 | O=C(O)c1c(Cl)ccc2cc(Cl)cnc12 | inactive | –
67 | CO/N=C(/C1=NOCCO1)c1ccccc1Oc1ncnc(Oc2ccccc2Cl)c1F | inactive | –
68 | CC1(C)C(C=C(Cl)Cl)C1C(=O)OC(C#N)c1cccc(Oc2ccccc2)c1 (stereo not given) | inactive | –
69 | Nc1c(Cl)c(Cl)nc(C(=O)O)c1Cl | inactive | –
70 | CC1(C)CON(Cc2ccccc2Cl)C1=O | inactive | –
